For 35 compounds, growth results are on record in PubChem BioAssay (NCI).

The structures appear in SMILES notation. Compounds without any hit were thinned out: in the full panel of roughly 83,000, 20% have a hit.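 Each cell line was grown in a 96-well plate and treated with one concentration of compound for 48 hours. Values below 10 were considered active.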 Active and inactive are the calls of the source.

The assay deals with MDA-MB-468 breast. The assay can be described thus: NCI-60 one-dose screen, 48 h (100 = growth as untreated, 0 = no growth, -100 = all killed). The conditions noted are these: 10 µM unless noted.
Consider `COC(=O)[C@]12CC[C@@H](C)[C@H](C)[C@@H]1C1=CC[C@@H]3[C@@]4(C)C=C(O)C(=O)[C@@]5(C)COC(=C54)C[C@@]3(C)[C@]1(C)CC2`, for which the growth was -57.7% (active). For `CC(=O)Oc1ccc(OC(C)=O)c2ccccc12`, the growth is -53.2% (active). As to `COc1cc(/C=N/Nc2ccc(Br)cc2)cc(OC)c1OC`, the growth was 49.5% (inactive). For `CCc1ccc(CCC(=O)Nc2ncc(Cc3ccccc3)s2)o1`, the growth was 28.1% (inactive). To `COC(=O)CCC(=O)C(=O)OC` belongs 52.9% [10 mM] (inactive). For `CCc1ccc(NC(=O)N[C@@H](Cc2cccc(F)c2)C(=O)N[C@@H]2C(=O)N3CCC[C@H]3C(=O)N3CCCC[C@H]3C(=O)N[C@@H](CO)C(=O)N3C[C@H](C)C[C@H]3C(=O)O[C@H]2C)c(F)c1`, the growth is -7.85% (active). For the compound `[O-]/[N+](=C\c1ccccc1)CC1(O)CCCCC1`, the growth is 108% (inactive). With `O=C(CSc1nc2sc3c(c2c(=O)n1-c1ccc(Cl)cc1)CCCC3)N/N=C/c1ccc(F)cc1`, the growth was 129% (inactive). On to `O=C(O)c1cc(C(F)(F)F)cc(C(F)(F)F)c1`, for which the growth was 109% (inactive). In the case of `COc1cc(N2C(=O)[C@H](c3ccccc3)C2c2ccc(SC)cc2)cc(OC)c1OC` (stereo not given in full), the growth is -9.99% (active). Regarding `CCCCCCCCn1ccc2cc(NC(=O)Cn3cc(CN4CCC(C)CC4)nn3)ccc21`, the growth is -52.9% (active).

Take `Fc1cccc(-c2nc(-c3c[nH]c4ncccc34)cs2)c1`: the growth was 29.4% [100 µM] (inactive). For the compound `CCN(CC)CCCC(C)Nc1cnc(C(=O)Nc2cccc3ccc(OC)nc23)cn1` (stereo not given), the growth was 79.1% (inactive).

Turning to `CCCCSC1=C(Cl)CN(c2ccc(Cl)cc2)C1=O`, the growth was 77.9% (inactive). Turning to `CCCCn1c(=O)c(/C=C/C(=O)/C=C/c2ccc(O)c(OC)c2)cc2ccc(Cl)cc21`, the growth was 15% (inactive). To `Fc1cnc(NC2CC2)nc1-c1cnc2ccc(N3CCOCC3)cn12` belongs -29.6% (active); to `Cc1c(C(=O)NCCC(=O)NO)sc2ncnc(Nc3ccc(F)c(Cl)c3)c12`, 103% (inactive); to `Cc1ccc(S(=O)(=O)Oc2ccc3sc4c(CO)ccc(NCCN(C)C)c4c(=O)c3c2)cc1`, -75.1% [100 µM] (active). To `C=COC(=O)C(C)(C)C` belongs 106% (inactive). With `Clc1ccc2nc(CI)c(CI)nc2c1`, the growth is 55.6% (inactive). Consider `N#Cc1c(-c2ccccc2)nc2c(c(-c3ccccc3)nn2-c2ccccc2)c1-c1ccc(O)cc1`, for which the growth is 38.3% (inactive). Consider `C#CC[C@@H]1C[C@]2(C)[C@H]3CC=C4[C@H]5[C@@H](C)[C@H](C)CC[C@]5(C(=O)NCCCCN)CC[C@@]4(C)[C@]3(C)CC[C@H]2C(C)(C)[C@H]1OC(C)=O`, for which the growth was 81% (inactive). To `O=C(N/N=C/c1ccccc1SSc1ccccc1/C=N/NC(=O)c1ccccc1)c1ccccc1` belongs 51.9% (inactive); to `CSc1nc2sc3c(c2c(=O)n1-c1ccc([N+](=O)[O-])cc1)CCCCC3`, 83% (inactive); to `COc1ccc(-c2csc(NC(=O)CN3CCN(c4cc5c(cc4F)c(=O)c(C(=O)O)cn5C4CC4)CC3)n2)cc1`, -0.675% (active). Under `FCc1ncc(-c2ccc(C(F)(F)F)cc2)c(NC2CCCCCC2)n1` stands 24.8% [100 µM] (inactive); under `CCOC(=O)c1cc(-c2ccc([N+](=O)[O-])cc2)n(-c2ccc(C(=O)O)c(O)c2)c1C`, 58.8% (inactive). For `CCN(CC)CCCC(C)Nc1cc(O)cc2cccnc12` (stereo not given), the growth is 73.9% (inactive).

In the case of `CCCCCC(=O)Oc1ccc(/C(=C(\C)c2ccccc2)c2ccc(OCCN3CCCCC3)cc2)cc1`, the growth is 75.7% (inactive). As to `O=C(Nc1cccc(Cl)c1)OCC(COC(=O)Nc1cccc(Cl)c1)(COC(=O)Nc1cccc(Cl)c1)[N+](=O)[O-]`, the growth was 16.5% (inactive).

In the case of `O=C(CSc1nc2ccccc2c(=O)n1CCc1ccccc1)Nc1ccc(S(=O)(=O)Nc2ccc(Cl)nn2)cc1`, the growth is 103% (inactive). With `C=C(C)[C@@H]1CC[C@]2(C(=O)OC)CC[C@]3(C)[C@H](CC[C@@H]4[C@@]5(C)CC/C(=N\OCCC(=NCCC#N)NOCCC#N)C(C)(C)[C@@H]5CC[C@]43C)[C@@H]12`, the growth was 4.41% [100 µM] (active). Turning to `CC(C)(C)n1cc(-c2ccnc(NCCCNS(=O)(=O)c3cccc(F)c3)n2)c(-c2ccc(Cl)c(O)c2)n1`, the growth was 104% (inactive).

Take `C=CCSc1nnc(COc2ccc3c(C)c(Cc4ccccc4)c(=O)oc3c2C)o1`: the growth was 113% (inactive).

Consider `COc1ccc2nc(NC(=O)Nc3c(F)cccc3F)sc2c1`, for which the growth was 96.1% (inactive).
